test system: RARg homodimer (NR concentration 270 nM); experiment: PBM binding z-score (relative to random genomic background probes); higher = stronger binding; sequences stand for … in GC…GCGATTGACAGCGTAGAATGAAGG
Summary of the method: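 Antibodies against each partner of ligand-free nuclear receptor dimers (one per run) detected binding on custom Agilent 4×180K protein-binding microarrays after 1 h incubation. The double-stranded probes had 34-nt variable regions carrying direct-repeat seeds, single-nucleotide variants, half-site ablations and random human genomic background sequences. Binding z-scores, from regression-normalized fluorescence, use the random background probes as reference.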

| Sequence | PBM binding z-score |
| --- | --- |
| TCTTGTAGATCAATAGAGGTCAAGAAAGTGCGCT | 3.84 |
| CCTTACGGGTCACTCCAGGTTATAACATCGGAGT | 3.97 |
| TCTTGTAGATCAAAAGTTAAGAAAGCCGAAGCCT | -0.147 |
| TAGCCTAGGTCATGCGGGCCAGTATGGTGTCGGC | 4.58 |
| CGTCCAAGGTCAATGCTAGGTGAGTGAAAGCATT | 6.07 |
| TAGCCTGGGTCATTGGGCCAGTATAGTACGCATC | 3.47 |
| TCTTGTAGATCAACAGAAGGTTAAGAAAGATCGA | 0.329 |
| CGAACTAGGTCATCCAGGAAAGTGAATACATTGA | 4.93 |
| ATCTCTAGGTAACTAAGTTCAGTGAATGCCGAAC | 0.956 |
| CCTGCTAGGTGAATGGTCAGCTAAAGCAGCTCGC | 0.301 |
| TCATATAGGTAAATGCTAGGTGGAAGTCCGATCT | 0.0562 |
| ACTAACAGGCCAAGTTTGGGTCACTCAAACAAAG | 2.24 |
| GCTAGTTGGTCAGTATAAGGTCACACACCGGTCG | 3.75 |
| CGAACTAGGTAAGAACAGGACAGTGAAGGATGAT | 0.345 |
| CCGAGCAGGTTATGGGGCATTCAGGCAACGGTGA | 0.573 |
| CCTACTGAGCCAAGGTCATTGATCAGTCAAAGCA | 3.17 |
| TCTACTAGGTCAACGATGGTCAGCTAATCTGCTA | 5.16 |
| CCTTACGGGTCACGCCAGGTTATAGCATCGGAGT | 5.54 |
| ACAGACAGGTGATGAAGGCAACTCAGGCTATCAT | 0.345 |
| CCTAGTTGGTCAAGGGCACACACGCTATAGGTAC | 1.99 |
| ACTAGCAGGCCAAATTTGGGTCACTCAAACAAAG | 1.39 |
| CGTCCAAGGTCAATACTAGGTCAGTGAAAGCATT | 6.34 |

— the supplement of paper PMC6555819
